# Screening results (PubChem)
# Shown are actives, neighbours in structure and some others; about 4.2% of the full set was active somewhere.
# Sfp inh – Sfp phosphopantetheinyl transferase inhibition | 310,000 compounds, 3.5% hits | AID 1490 | Potency, µM, without a hit: largest response in the series, negative = inhibition, hits mostly inhibitors | Q9F4F7 | Biochemical Sfp PPTase activity, qHTS;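 also: the enzyme is Sfp with the accession as filed and its product quenches rhodamine fluorescence; 0% = enzyme reaction without inhibitor and -100% = no enzyme wells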
#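 Reaction rates are the 30-min fluorescence difference (ex 525, em 598 nm) in wells containing 15 nM Sfp, 5 uM rhodamine-CoA and 12.5 uM BHQ-2-YbbR at pH 7.6 with 10 mM MgCl2.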
# VDR inh – blocks the human vitamin D receptor; Potency, µM, without a hit: max response, negative = inhibition, usual class: inhibitors; 400,000 compounds, 0.93% hits; VDR-SRC2-3 peptide fluorescence polarization, 2 h; AID 504847
# Target sequence (P11473 whole entry, looked up): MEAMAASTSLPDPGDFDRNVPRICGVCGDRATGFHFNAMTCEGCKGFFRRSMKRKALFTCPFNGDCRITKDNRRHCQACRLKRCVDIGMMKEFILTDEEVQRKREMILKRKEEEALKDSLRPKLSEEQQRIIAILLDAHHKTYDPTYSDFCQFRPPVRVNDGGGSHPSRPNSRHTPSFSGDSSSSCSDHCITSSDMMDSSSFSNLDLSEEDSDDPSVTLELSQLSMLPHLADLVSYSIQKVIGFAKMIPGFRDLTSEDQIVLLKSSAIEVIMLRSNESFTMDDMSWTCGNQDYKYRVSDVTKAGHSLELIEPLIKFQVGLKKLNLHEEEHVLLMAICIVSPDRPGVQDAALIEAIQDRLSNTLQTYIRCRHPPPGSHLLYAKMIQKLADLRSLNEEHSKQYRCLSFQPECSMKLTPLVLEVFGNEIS
#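 The screen uses fluorescence polarization to detect compounds that interfere with recruitment of the SRC2-3 coactivator peptide to VDR; plates are read after 2 h at room temperature.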
# ALOX12 inh – ALOX12 (human) lipoxygenase inhibition. 580,000 compounds, 1.1% hits. P18054. purified 12hLO, xylenol orange hydroperoxide absorbance. Potency, µM (doses to about 108 µM), inactives show at the top dose activity change, negative = inhibition, usual class: inhibitors
#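 Purified human 12hLO (150 nM final) in 25 mM Hepes, 0.01% Triton X-100, pH 7.0 was preincubated 15 min at room temperature with compound. Then 40 uM arachidonic acid was added, 30 min. Hydroperoxide was read by Fe-XO absorbance ratio 573/405 nm.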
# PLK1 PBD block – blocks phosphopeptide binding to human PLK1 polo-box domain. Plk1 PBD binding of FITC phosphopeptide, fluorescence polarization. 360,000 compounds, 2.8% hits. Potency, µM, for inactives: max response, negative = inhibition, most hits filed as inhibitors. P53350; also: series mostly up to about 57 µM; nearly all actives have a fitted effect of over 65% in size
# The depositor's hits bear a star; ? = inconclusive; / = not tested or not shown; [ ] = remark or other dose. Calls follow the shape of the dose curve; as a rule, active = well fitted curve in the direction sought with a large enough effect; inconclusive = small, poorly fitted or top-dose-only effect, or another doubt; inactive = no such curve, though single readings can be large; an effect the other way counts as inactive or inconclusive. Unless noted, % is scaled to controls: 0 for no effect and ±100 for the full control effect; potency is read from the fitted curve at half-maximal effect.
SMILES,Sfp inh,VDR inh,ALOX12 inh,PLK1 PBD block
S=c1[nH]cc(-c2ccccc2)[nH]1,-1.8%,-22.9%,-24.6%,-10.4%
Cc1ccc2nnnc(-c3ccccc3)c2c1,7.1%,-5.6%,-11.5%,1.5%
COc1ccc(NS(=O)(=O)c2ccc(-n3nnc4ccccc43)c([N+](=O)[O-])c2)cc1,-2.3%,8.9%,?,-5.5%
Cc1csc(CNC(=O)c2sc(C(C)C)nc2C)n1,/,/,-0.2%,/
Cc1ccc(N=Nc2ccc3ccccc3c2O)cc1,-4.4%,10.5%,30.4%,?
FC(F)(F)c1cc(NC(=S)Nc2ccc3cc4ccccc4cc3c2)cc(C(F)(F)F)c1,-24.6%,22.4µM*,/,/
O=C(O)c1ccc(COc2ccccc2C=C2C(=O)c3ccccc3C2=O)cc1,-6.1%,?,-15.7%,0.474µM*
CC[C@H](NC(=O)CC[C@H]1O[C@@H](n2cnc3c(NC(=O)c4ccccc4)ncnc32)[C@H](O)[C@@H]1O)c1ccccc1,/,/,-13.4%,-1.9%
COc1cc(CC(=O)OCC(=O)c2ccc(Cl)cc2)cc(OC)c1OC,/,/,-17.2%,/
CC1Cc2ccccc2N1C(=O)COC(=O)CCc1nc2ccccc2c(=O)[nH]1 (configuration not stated),18.1%,?,-8.1%,4.23µM*
COCC(=O)Nc1c(C(=O)Nc2ccc3c(c2)OCO3)oc2ccccc12,-23.2%,-19.7%,-5.3%,29.9µM*
O=C(O)C(Cc1ccccc1)N1C(=O)/C(=C/c2cccnc2)SC1=S (configuration not stated),79.4µM*,?,?,-0.5%
COc1cc2nc(N3CCN(C(=O)C4COc5ccccc5O4)CC3)nc(N)c2cc1OC (configuration not stated),56.2µM*,-2.2%,?,-3.9%
CCNC(=O)COC(=O)/C=C/c1cccc([N+](=O)[O-])c1,0.3%,-13.2%,-2.8%,-7.2%
CCC(=O)Nc1ccc(NC(=O)/C=C/c2ccc(Cl)cc2)cc1,9.3%,?,16.2%,29.9µM*
Cc1ccc(NC(=O)c2ccc(S(=O)(=O)Nc3c(C)n(C)n(-c4ccccc4)c3=O)cc2)nc1,/,-2.8%,3.4%,-2.0%
COC(=O)C1(C(=O)OC)C[C@H](c2ccc(OC)cc2)N(Cc2ccccc2OC)[C@@H]1c1ccccc1,/,/,-12.0%,-17.6%
COCCNC(=O)/C(C#N)=C/c1cccs1,0.4%,3.6%,54.1%,25.0%
Cc1cc(N=Cc2c(O)n(-c3cccc(C(F)(F)F)c3)c(=O)c3ccccc23)no1,63.1µM*,-7.1%,-16.1%,-2.5%
N#Cc1ccccc1OCC(=O)Nc1nc(-c2ccccn2)cs1,/,/,35.5µM*,26.7µM*
Cc1ccc(-c2csc(=S)n2CC(=O)OCC(=O)NCc2ccco2)cc1,22.4µM*,-11.7%,?,-15.9%
O=C(O)C(Cc1ccccc1)N1C(=O)/C(=C/C=C/c2ccco2)SC1=S (configuration not stated),39.8µM*,52.7%,5.62µM*,2.67µM*
O=C(c1ccc2c(c1)CCC2)N1C[C@H]2CC[C@@H]1CN(Cc1cscn1)C2,/,/,46.8%,/
O=C(Nc1nc(=O)c2ccccc2s1)c1ccc(F)cc1,56.2µM*,70.8µM*,?,-1.5%
c1ccc(Nc2c3c(nc4ccccc24)CCC3)cc1,-2.6%,-0.5%,-27.6%,2.9%
SMILES,Sfp inh,VDR inh,ALOX12 inh,PLK1 PBD block
CC(=O)N1CCc2c(sc(NC(=O)C3CCCCC3)c2C(N)=O)C1,2.8%,-5.5%,17.6%[57.4 µM],-20.2%
CCc1n[nH]c(=S)n1/N=C/c1ccc(N(CC)CC)cc1,-33.2%,-14.5%,?,-11.8%
CCOC(=O)C1CCCN(C(=O)CSc2ccc(NC(C)=O)cc2)C1 (configuration not stated),6.4%,-24.9%,-3.8%,21.2µM*
Cc1ccnc(NC(=O)CCCOc2ccc(Cl)cc2C)c1,-5.1%,/,-16.5%,/
O=C1NC(=S)S/C1=C\c1cc(Cl)ccc1Cl,/,?,7.94µM*,21.2µM*
Cc1ccc(NC(=S)Nc2cc(-c3ccccc3)[nH]n2)cc1Cl,21.2%,-5.0%,?,-5.3%
Cc1cc(C(=O)CSc2nnnn2-c2ccc(O)cc2)c(C)n1C,-6.2%,5.6%,1.6%,23.8µM*
O=C(Nc1ccc2c(c1)OCO2)C1CC(=O)N(c2ccc3c(c2)OCCO3)C1 (configuration not stated),12.1%,-9.7%,-1.4%,-2.3%
Cc1cc(Cl)ccc1OCCCC(=O)N1CCCCC1,79.4µM*,0.4%,0.0%,-6.8%
COc1ccc2[nH]c(=O)c(CN(CC3CCCO3)C(=S)Nc3cccc(C)c3)cc2c1 (configuration not stated),56.2µM*,12.7%,-17.7%,0.8%
O=C1CCCc2nc(N3CCN(c4ccccc4)CC3)ncc21,6.9%,-4.0%,-6.4%,29.9µM*
CCCCN1CCN=C1N(C)C,/,-8.3%,?,-10.3%
COCCCN(C(=S)Nc1ccc(C)cc1Cl)C(C)c1ccncc1 (configuration not stated),-10.2%,11.3%,?,-5.1%
CCC(N)(C(=O)O)c1ccc(C(=O)O)cc1 (configuration not stated),79.4µM*,-2.6%,5.6%,/
Cc1cc(C)[n+](-c2ccc(Oc3ccccc3)c(S(=O)(=O)[O-])c2)[nH]1,17.3%,?,?,26.7µM*
Cc1ccc(CN(C)C(=O)CCc2nc3sc4c(c3c(=O)[nH]2)CCCC4)o1,50.1µM*,?,?,-22.4%
COC(=O)C1CCN(Cc2cc(=O)oc3ccc(Cl)cc23)CC1,/,/,15.8µM*,/
Cc1ccc(S(=O)(=O)Nc2nc3ccccc3nc2NCc2ccco2)cc1C,2.8%,-6.5%,0.0%,?
CCOC(=O)Cn1cc(/C=N/N2C(=O)C3C4C=CC(C4)C3C2=O)c2ccccc21 (configuration not stated),0.4%,?,0.0%,15µM*
COC(=O)c1cn(-c2ccccc2)nc1-c1ccncc1,17.0%,13.2%,-18.5%,-0.1%
Cn1c(CSc2nccn2-c2ccccc2)nc2c1c(=O)[nH]c(=O)n2C,/,/,-25.4%,/
COc1ccccc1OCc1cc(C(=O)NCCN2CCCC(O)C2)no1 (configuration not stated),4.4%,-9.6%,?,-3.6%
O=C(CSc1nc(-c2ccccc2)ns1)N1CCOCC1,39.8µM*,-24.7%,-20.6%,21.2µM*
CCN(C[C@H]1N[C@@](CC)(C(=O)OC)[C@H]2C(=O)N(Cc3ccccc3)C(=O)[C@@H]12)S(=O)(=O)c1ccc(OC(F)(F)F)cc1,/,-5.0%,0.7%,-8.6%
CCCCN(C)Cc1cc(=O)oc2cc(C)c(O)cc12,/,/,-20.9%,/
CCCc1cc(C(N)=O)c(NC(=O)c2ccco2)s1,?,-6.5%,?,26.7µM*
CCOC(=O)c1sc(=S)n(-c2ccc(C)cc2)c1N,39.8µM*,?,?,10.6µM*
CC(C)(C)CC(=O)OCC(=O)Nc1cc(C(C)(C)C)nn1-c1ccccc1,8.9%,-24.3%,13.7%,23.8µM*
COC(=O)c1sccc1NC(=S)N(C)C1CCCCC1,-20.6%,-13.8%,-8.6%,-2.4%
